This is an account of results in PubChem BioAssay.

The structures appear in SMILES notation. “And” between values parts separate entries of the source, which are not always exact repeats. Identical values can stand only once. The source made the active and inactive calls. Cut-off read from the data, not from the text of the source, unless noted: active = parasite load remaining mostly below about 12% (no sharp cut-off); inactive = mostly above about 10%. Square brackets hold non-standard residues; d marks the D form. Side chains are listed from the residue outwards. Peptide text beside a SMILES is read from it. * marks the point of attachment. X2 = CCC(C)C(N)C1=NC(C(=O)*)CS1; Orn = NCCC[CH](N)C(=O)O

The nature of test [1]: P. berghei load reduction in hepatocytes – cell-based, HepG2, luciferase luminescence, HepG2 viability, primary screen (AID 624349).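 Note: 100% = mean of DMSO negative control wells on the same plate.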 As to conditions: P. berghei liver stage in HepG2, luciferase luminescence, concentration not given here; parasite load remaining: stronger effect = lower value; viability: measured here: HepG2 viability without parasites.
The nature of test [2]: EMT-state selective cytotoxicity in co-culture – imaging, PC-3E GFP, TEM4-18 mCherry, primary screen (AID 1345086;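 active = compounds killing one labelled cell type while sparing the other, by normalised counts and ratio limits, not self-fluorescent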;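 for all read-outs here: cells exposed to compound for 72 h before imaging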;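 for red/green cell ratio (normalised): normalised mesenchymal count divided by normalised epithelial count so high means epithelial killing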). As to conditions: PC-3E GFP / TEM4-18 mCherry co-culture, imaging cell counts, at 1 µM; for red/green cell ratio (normalised): actives lie on both sides, counts scaled to control wells, 1 = unselective.
Test [3] can be described thus: viability loss with induced miR-34 in A549 – imaging, A549 dox-inducible miR-34, nuclei and caspase counts, primary screen (AID 1347080;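 active = compounds whose cell count with miR-34 switched on is under 0.7 times the count with it off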). To be noted: A549 miR-34 inducible, Hoechst nuclei count, 48 h.
Test [4] can be described thus: compounds altering viability of human ES cells (AID 493140; call rule not given here;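 note: cells exposed to compounds for four days before counting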). As to conditions: human embryonic stem cell survival screen; stronger effect = higher value.
[5] abbreviates: measured here: epithelial PC-3E GFP cell survival.
Where [6] appears, read: measured here: mesenchymal TEM4-18 mCherry cell survival.
Setting [7] is: stronger effect = lower value, cell number ratio, induced over uninduced.
Where [8] appears, read: measured here: relative caspase fold change +Dox/-Dox.
Where [9] appears, read: measured here: total cells with miR-34 induction, stronger effect = lower value.
Where [10] appears, read: measured here: total cells without miR-34 induction.

In the case of `COc1cc([C@@H]2c3cc4c(cc3C(O[C@@H]3O[C@@H]5CO[C@@H](c6cccs6)OC5[C@H](O)[C@H]3O)C3COC(=O)[C@@H]32)OCO4)cc(OC)c1O` (some centres not stated), the parasite load remaining in test [1] is 111% (inactive) and 83.3% (inactive). The viability (commonly a read-out of living cells in per cent, often relative to untreated cells) in test [1] is 75.6% and 112%. Besides, the red/green cell ratio (normalised) in test [2] is 1.33 (inactive). In addition, the values for the normalised cell number in test [2] (setting [5]) and in test [2] (setting [6]) were 0.27 and 0.36, respectively. Moreover, the figures for the fold change in test [3] (setting [7]) and in test [3] (setting [8]) were 0.795 (inactive) and 3.39, respectively. The cell count came to 3270 in test [3] (setting [9]) and 4110 in test [3] (setting [10]).
As for `C[C@H]1CC2C([C@@H](O)C[C@@]3(C)C2CC[C@]3(O)C(=O)COC(=O)CCC(=O)O)[C@@]2(C)C=CC(=O)C=C12` (some centres not stated), the parasite load remaining in test [1] is 83.5% (inactive). In addition, in test [1], the viability is 148%. The red/green cell ratio (normalised) in test [2] was 0.8 (inactive). For the same compound, the normalised cell number is 1.3 in test [2] (setting [5]) and 1.04 in test [2] (setting [6]). Moreover, the fold change was 0.962 (inactive) in test [3] (setting [7]) and 2.48 in test [3] (setting [8]). The results for the cell count in test [3] (setting [9]) and in test [3] (setting [10]) were 7610 and 7910, respectively.
Take `CC(=O)c1cc2ccccc2oc1=O`: the survival in test [4] is 6.92 (inactive). Further, the parasite load remaining in test [1] is 80.8% (inactive). Moreover, the viability in test [1] was determined as 96.7%. Besides, in test [2], the red/green cell ratio (normalised) is 0.84 (inactive). Also, the results for the normalised cell number in test [2] (setting [5]) and in test [2] (setting [6]) were 1.16 and 0.98, respectively. For the same compound, the figures for the fold change in test [3] (setting [7]) and in test [3] (setting [8]) were 0.915 (inactive) and 1.42, respectively. For the same compound, the cell count in test [3] (setting [9]) is 8970; in test [3] (setting [10]), 9810.
As to `CC(C)(O/N=C(\C(=O)N[C@@H]1C(=O)N2C(C(=O)[O-])=C(C[n+]3ccccc3)CSC12)c1csc(N)n1)C(=O)O` (some centres not stated), the parasite load remaining in test [1] is 57.9% (inactive). In addition, in test [1], the viability was 101%. Moreover, the red/green cell ratio (normalised) in test [2] was 0.74 (inactive). The figures for the normalised cell number in test [2] (setting [5]) and in test [2] (setting [6]) were 1.28 and 0.94, respectively. The fold change in test [3] (setting [7]) is 0.922 (inactive); in test [3] (setting [8]) it was 3.92. Besides, the figures for the cell count in test [3] (setting [9]) and in test [3] (setting [10]) were 12200 and 13200, respectively.
`CCN[C@@H]1C[C@H](N)[C@@H](O[C@H]2OC(CN)=CC[C@H]2N)[C@H](O)[C@H]1OC1OC[C@](C)(O)[C@H](NC)[C@H]1O` (some centres not stated): the parasite load remaining in test [1] is 81% (inactive). In test [1], the viability was 99.2%. In addition, the red/green cell ratio (normalised) in test [2] is 0.96 (inactive). The normalised cell number is 1.05 in test [2] (setting [5]) and 1 in test [2] (setting [6]). The fold change is 0.763 (inactive) in test [3] (setting [7]) and 6.26 in test [3] (setting [8]). Moreover, the cell count in test [3] (setting [9]) worked out at 8580; in test [3] (setting [10]) it was 11200.
As to `C[C@]12CCC(=O)C=C1C=CC1C2CC[C@@]2(C)C1CC[C@@]21CCC(=O)O1` (some centres not stated), the parasite load remaining in test [1] is 99.9% (inactive) and 38.4% (inactive). Besides, the viability in test [1] was 91.3% and 97%. Further, in test [2], the red/green cell ratio (normalised) is 0.76 (inactive). The normalised cell number in test [2] (setting [5]) was found to be 1.2; in test [2] (setting [6]), 0.92. For the same compound, the fold change was 0.895 (inactive) in test [3] (setting [7]) and 1.44 in test [3] (setting [8]). Also, the figures for the cell count in test [3] (setting [9]) and in test [3] (setting [10]) were 11200 and 12500, respectively.
On to `CCC(C)C(N)C1=NC(C(=O)NC(CC(C)C)C(=O)NC(CCC(=O)O)C(=O)NC(C(=O)NCCCCC2NC(=O)C(CC(N)=O)NC(=O)C(CC(=O)O)NC(=O)C(Cc3cnc[nH]3)NC(=O)C(Cc3ccccc3)NC(=O)C(C(C)CC)NC(=O)C(CCCN)NC2=O)C(C)CC)CS1` (stereo not drawn) (cyclo(DNK([Ile-Glu-Leu-X2])[Orn]IFH); configuration not given here), for which the parasite load remaining in test [1] is 93.7% (inactive) and 69.5% (inactive). In addition, the viability in test [1] was 71.2% and 97.2%. For the same compound, the red/green cell ratio (normalised) in test [2] was 0.87 (inactive). Moreover, the normalised cell number in test [2] (setting [5]) came to 1.23; in test [2] (setting [6]) it was 1.06. The fold change is 0.838 (inactive) in test [3] (setting [7]) and 0.994 in test [3] (setting [8]). The cell count worked out at 10300 in test [3] (setting [9]) and 12300 in test [3] (setting [10]).
As to `CCCCCCCCCCCCCCCC(=O)O[C@@H]1[C@@H](O)[C@@H](O)C([C@H](NC(=O)[C@@H]2C[C@@H](CCC)CN2C)[C@H](C)Cl)O[C@@H]1SC` (some centres not stated), in test [1], the parasite load remaining is 57.3% (inactive). Besides, the viability in test [1] came out at 113%. Also, the red/green cell ratio (normalised) in test [2] is 0.93 (inactive). Besides, the normalised cell number in test [2] (setting [5]) was determined as 1.03; in test [2] (setting [6]), 0.95. For the same compound, the values for the fold change in test [3] (setting [7]) and in test [3] (setting [8]) were 0.819 (inactive) and 4.42, respectively. Also, the cell count in test [3] (setting [9]) was 10800; in test [3] (setting [10]) it was 13200.
`O=C1O[C@H](C(O)CO)C(O)=C1O` (some centres not stated): the parasite load remaining in test [1] is 82.7% (inactive) and 21.4% (inactive). Also, the viability in test [1] is 69.6% and 79.3%. Further, in test [2], the red/green cell ratio (normalised) was 1.21 (inactive). In addition, the normalised cell number in test [2] (setting [5]) is 1.04; in test [2] (setting [6]), 1.26. Further, the fold change was 0.918 (inactive) in test [3] (setting [7]) and 4.48 in test [3] (setting [8]). Further, the cell count was found to be 12000 in test [3] (setting [9]) and 13100 in test [3] (setting [10]).
